Experimental data: publication PMC7862700, “An all-to-all approach to the identification of sequence-specific readers for epigenetic DNA modifications on cytosine”

Key:
Assay in all cases: DAPPL (digital affinity profiling via proximity ligation, sequencing); 10 mM Tris-HCl pH 7.5, 50 mM NaCl, 1 mM DTT, 4% glycerol, room temperature, 30 min; GST-TFs on glutathione beads, 16-mer random dsDNA library, 0.1% formaldehyde crosslink after washing; high values mean tight binding
FEV = target: T1, FEV (Homo sapiens, UniProt Q99581 1-238); conditions: protein: recombinant; tags: N-terminal GST; dsDNA, one strand shown
T1 sequence: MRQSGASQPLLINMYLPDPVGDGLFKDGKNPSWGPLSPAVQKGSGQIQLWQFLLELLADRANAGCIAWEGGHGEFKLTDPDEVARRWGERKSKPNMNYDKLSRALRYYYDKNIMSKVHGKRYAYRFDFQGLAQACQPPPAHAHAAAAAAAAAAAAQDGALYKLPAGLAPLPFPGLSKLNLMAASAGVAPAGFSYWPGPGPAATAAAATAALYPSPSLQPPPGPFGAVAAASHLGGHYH
How it was run: (§1)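 Binding signal is each hexamer's read frequency for a factor divided by its frequency in the tag-only sample. The factors were GST-fused human transcription factors from yeast, captured on glutathione beads, DNA-barcoded and pooled with that sample. Pools were incubated with 200 nmole of a random double-stranded 16-mer DNA library in Tris/NaCl/DTT/glycerol buffer at room temperature for 30 min, then washed, crosslinked with 0.1% formaldehyde, proximity-ligated with BsaI/T4 ligase (1 h, 37 °C), PCR-amplified and sequenced on an Illumina NextSeq500.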

ETV5 = ETV5 (Homo sapiens, UniProt P41161 1-510); conditions: protein: recombinant; tags: N-terminal GST; dsDNA, one strand shown
Chain of ETV5 (P41161 whole entry): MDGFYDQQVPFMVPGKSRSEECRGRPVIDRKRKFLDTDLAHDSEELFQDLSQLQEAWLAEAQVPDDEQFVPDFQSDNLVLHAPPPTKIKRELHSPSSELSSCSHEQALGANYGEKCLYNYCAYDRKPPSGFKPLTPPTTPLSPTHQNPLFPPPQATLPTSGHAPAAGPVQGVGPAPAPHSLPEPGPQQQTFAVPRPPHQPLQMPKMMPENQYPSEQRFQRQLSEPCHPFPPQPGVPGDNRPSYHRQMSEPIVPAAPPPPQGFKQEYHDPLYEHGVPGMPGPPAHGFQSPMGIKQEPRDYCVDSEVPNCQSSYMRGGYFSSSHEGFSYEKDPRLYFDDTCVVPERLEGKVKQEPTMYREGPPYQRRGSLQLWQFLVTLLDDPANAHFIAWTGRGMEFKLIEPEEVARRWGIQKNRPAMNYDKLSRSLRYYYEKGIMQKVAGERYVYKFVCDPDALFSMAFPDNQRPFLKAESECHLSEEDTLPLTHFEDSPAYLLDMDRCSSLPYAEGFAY
How it was run: as §1

HSF1 = HSF1 (Homo sapiens, UniProt Q00613 1-529); conditions: protein: recombinant; tags: N-terminal GST; chain copies: 3; dsDNA, one strand shown
Chain of HSF1 (Q00613 whole entry): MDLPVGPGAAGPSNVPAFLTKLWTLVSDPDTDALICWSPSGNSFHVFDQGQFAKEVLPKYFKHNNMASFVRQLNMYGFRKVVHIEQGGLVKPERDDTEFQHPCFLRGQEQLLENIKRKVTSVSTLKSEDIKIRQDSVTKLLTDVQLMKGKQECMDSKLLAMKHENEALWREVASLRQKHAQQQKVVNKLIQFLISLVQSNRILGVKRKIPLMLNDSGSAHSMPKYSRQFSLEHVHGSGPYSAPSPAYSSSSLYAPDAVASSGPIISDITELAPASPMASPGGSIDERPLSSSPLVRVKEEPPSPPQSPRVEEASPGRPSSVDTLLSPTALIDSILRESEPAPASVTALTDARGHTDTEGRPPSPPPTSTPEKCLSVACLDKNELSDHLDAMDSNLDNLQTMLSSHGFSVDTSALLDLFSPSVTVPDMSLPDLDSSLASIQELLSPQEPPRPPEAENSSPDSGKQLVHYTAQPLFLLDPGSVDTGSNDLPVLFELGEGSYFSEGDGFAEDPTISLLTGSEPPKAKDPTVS
How it was run: as §1

SPIC = target: T2, SPIC (Homo sapiens, UniProt Q8N5J4 1-248); conditions: protein: recombinant; tags: N-terminal GST; dsDNA, one strand shown
T2 sequence: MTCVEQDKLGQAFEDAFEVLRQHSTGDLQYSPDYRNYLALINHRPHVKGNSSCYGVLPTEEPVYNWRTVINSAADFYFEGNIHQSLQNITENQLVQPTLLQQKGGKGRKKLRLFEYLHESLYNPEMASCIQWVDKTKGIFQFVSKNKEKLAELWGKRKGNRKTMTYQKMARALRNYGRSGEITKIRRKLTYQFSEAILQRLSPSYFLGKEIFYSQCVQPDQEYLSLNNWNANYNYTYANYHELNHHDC
How it was run: as §1

ELF4 = ELF4 (Homo sapiens, UniProt Q99607 1-663); conditions: protein: recombinant; tags: N-terminal GST; dsDNA, one strand shown
Chain of ELF4 (Q99607 whole entry): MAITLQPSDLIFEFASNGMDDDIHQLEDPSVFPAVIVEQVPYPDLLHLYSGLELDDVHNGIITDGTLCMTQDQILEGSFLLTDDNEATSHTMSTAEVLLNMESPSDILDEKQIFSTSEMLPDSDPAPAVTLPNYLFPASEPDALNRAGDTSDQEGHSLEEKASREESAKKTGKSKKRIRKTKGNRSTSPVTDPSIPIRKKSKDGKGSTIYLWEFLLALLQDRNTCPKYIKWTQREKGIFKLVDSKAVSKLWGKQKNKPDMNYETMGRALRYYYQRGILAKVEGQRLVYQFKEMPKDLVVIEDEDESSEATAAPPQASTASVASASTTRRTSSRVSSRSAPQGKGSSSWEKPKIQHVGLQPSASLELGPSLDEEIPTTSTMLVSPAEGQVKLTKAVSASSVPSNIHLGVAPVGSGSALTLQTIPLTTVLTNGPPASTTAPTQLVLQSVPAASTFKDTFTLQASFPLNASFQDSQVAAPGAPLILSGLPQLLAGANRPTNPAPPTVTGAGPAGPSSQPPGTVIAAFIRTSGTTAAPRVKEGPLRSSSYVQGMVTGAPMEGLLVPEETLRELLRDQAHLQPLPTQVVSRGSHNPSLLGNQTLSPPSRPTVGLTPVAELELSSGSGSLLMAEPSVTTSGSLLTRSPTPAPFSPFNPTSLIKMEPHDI
How it was run: as §1

ELK4 = target: T3, ELK4 (Homo sapiens, UniProt P28324-2 1-405); conditions: protein: recombinant; tags: N-terminal GST; dsDNA, one strand shown
T3 sequence: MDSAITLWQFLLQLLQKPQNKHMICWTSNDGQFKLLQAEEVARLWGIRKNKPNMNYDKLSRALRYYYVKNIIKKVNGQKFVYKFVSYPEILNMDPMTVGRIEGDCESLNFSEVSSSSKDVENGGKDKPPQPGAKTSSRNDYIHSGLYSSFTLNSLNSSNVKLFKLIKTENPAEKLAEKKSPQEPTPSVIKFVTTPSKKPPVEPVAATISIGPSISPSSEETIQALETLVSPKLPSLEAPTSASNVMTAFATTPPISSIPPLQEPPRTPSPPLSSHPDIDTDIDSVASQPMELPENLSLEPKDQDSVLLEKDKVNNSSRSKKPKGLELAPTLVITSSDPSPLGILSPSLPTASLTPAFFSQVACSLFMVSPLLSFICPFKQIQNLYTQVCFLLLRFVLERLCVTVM
How it was run: as §1

ETV2 = target: T4, ETV2 (Homo sapiens, UniProt O00321 1-342); conditions: protein: recombinant; tags: N-terminal GST; dsDNA, one strand shown
T4 sequence: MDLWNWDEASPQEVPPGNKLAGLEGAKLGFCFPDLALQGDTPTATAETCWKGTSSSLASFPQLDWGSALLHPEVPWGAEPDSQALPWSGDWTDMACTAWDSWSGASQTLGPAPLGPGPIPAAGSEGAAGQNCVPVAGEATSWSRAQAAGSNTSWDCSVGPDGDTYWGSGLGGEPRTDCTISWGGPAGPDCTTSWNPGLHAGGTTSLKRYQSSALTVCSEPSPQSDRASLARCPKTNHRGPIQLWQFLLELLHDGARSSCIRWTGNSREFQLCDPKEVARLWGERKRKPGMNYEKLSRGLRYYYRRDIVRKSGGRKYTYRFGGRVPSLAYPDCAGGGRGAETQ
How it was run: as §1

ELF3 = target: T5, ELF3 (Homo sapiens, UniProt P78545 1-371); conditions: protein: recombinant; tags: N-terminal GST; dsDNA, one strand shown
T5 sequence: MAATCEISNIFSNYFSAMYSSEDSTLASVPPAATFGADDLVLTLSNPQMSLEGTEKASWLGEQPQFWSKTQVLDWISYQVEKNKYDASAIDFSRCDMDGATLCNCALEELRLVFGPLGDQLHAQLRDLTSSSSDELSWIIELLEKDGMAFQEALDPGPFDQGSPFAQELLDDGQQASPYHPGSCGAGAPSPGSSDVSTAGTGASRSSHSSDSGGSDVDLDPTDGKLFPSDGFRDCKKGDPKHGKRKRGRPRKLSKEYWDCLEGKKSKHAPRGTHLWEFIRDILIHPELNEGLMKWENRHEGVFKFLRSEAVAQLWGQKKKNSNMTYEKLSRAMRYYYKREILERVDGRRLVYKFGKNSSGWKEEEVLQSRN
How it was run: as §1

CRX = CRX (Homo sapiens, UniProt O43186 1-299); conditions: protein: recombinant; tags: N-terminal GST; dsDNA, one strand shown
Chain of CRX (O43186 whole entry): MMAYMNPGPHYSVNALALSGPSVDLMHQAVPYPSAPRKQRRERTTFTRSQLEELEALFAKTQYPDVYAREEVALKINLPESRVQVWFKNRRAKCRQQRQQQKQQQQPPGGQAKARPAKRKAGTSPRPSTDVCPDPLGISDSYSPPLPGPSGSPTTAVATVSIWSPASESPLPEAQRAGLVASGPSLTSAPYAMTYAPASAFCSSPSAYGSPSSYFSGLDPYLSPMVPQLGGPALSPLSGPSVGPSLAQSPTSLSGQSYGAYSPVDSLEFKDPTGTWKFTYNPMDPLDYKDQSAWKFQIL
How it was run: as §1

ETV1 = ETV1 (Homo sapiens, UniProt P50549 1-477); conditions: protein: recombinant; tags: N-terminal GST; dsDNA, one strand shown
Chain of ETV1 (P50549 whole entry): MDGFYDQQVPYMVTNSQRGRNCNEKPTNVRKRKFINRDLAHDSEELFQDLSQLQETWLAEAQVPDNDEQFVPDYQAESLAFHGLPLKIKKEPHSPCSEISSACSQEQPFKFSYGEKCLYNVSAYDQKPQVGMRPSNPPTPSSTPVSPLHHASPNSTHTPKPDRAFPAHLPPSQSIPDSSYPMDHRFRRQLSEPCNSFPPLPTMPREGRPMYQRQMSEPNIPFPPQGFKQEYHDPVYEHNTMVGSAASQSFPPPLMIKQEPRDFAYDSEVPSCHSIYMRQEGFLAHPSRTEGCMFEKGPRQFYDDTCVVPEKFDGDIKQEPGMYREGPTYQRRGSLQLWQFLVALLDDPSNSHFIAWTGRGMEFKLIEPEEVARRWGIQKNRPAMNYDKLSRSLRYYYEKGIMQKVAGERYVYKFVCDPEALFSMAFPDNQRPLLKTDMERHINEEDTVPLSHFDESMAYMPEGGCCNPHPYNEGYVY
How it was run: as §1

ERF = target: T6, ERF (Homo sapiens, UniProt P50548 1-548); conditions: protein: recombinant; tags: N-terminal GST; dsDNA, one strand shown
T6 sequence: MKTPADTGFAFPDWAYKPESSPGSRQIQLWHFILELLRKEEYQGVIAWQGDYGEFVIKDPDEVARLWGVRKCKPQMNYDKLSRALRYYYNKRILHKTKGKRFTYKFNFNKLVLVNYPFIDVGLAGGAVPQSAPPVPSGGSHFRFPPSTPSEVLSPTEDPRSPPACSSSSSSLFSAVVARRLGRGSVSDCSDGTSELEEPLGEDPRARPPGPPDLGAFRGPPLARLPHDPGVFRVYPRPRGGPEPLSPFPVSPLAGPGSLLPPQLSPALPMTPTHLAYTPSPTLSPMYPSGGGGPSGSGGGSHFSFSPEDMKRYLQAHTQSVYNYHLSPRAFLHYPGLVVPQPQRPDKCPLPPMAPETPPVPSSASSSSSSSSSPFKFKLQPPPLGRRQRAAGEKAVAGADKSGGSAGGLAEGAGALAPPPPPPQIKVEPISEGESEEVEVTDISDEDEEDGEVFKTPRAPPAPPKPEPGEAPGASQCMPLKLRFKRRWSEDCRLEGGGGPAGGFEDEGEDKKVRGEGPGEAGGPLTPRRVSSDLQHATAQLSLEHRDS
How it was run: as §1

ETV3L = target: T7, ETV3L (Homo sapiens, UniProt Q6ZN32 1-361); conditions: protein: recombinant; tags: N-terminal GST; dsDNA, one strand shown
T7 sequence: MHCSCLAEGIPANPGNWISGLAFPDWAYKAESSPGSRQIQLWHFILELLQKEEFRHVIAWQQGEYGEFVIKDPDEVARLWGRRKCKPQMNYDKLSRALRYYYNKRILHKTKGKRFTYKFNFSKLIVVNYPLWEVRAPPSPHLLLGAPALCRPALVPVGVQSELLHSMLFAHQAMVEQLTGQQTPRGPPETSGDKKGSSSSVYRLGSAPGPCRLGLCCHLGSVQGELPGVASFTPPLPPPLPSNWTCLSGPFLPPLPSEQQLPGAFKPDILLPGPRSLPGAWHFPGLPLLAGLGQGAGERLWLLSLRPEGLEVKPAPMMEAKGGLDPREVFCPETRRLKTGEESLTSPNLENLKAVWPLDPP
How it was run: as §1

ETS2 = target: T8, ETS2 (Homo sapiens, UniProt P15036 1-469); conditions: protein: recombinant; tags: N-terminal GST; dsDNA, one strand shown
T8 sequence: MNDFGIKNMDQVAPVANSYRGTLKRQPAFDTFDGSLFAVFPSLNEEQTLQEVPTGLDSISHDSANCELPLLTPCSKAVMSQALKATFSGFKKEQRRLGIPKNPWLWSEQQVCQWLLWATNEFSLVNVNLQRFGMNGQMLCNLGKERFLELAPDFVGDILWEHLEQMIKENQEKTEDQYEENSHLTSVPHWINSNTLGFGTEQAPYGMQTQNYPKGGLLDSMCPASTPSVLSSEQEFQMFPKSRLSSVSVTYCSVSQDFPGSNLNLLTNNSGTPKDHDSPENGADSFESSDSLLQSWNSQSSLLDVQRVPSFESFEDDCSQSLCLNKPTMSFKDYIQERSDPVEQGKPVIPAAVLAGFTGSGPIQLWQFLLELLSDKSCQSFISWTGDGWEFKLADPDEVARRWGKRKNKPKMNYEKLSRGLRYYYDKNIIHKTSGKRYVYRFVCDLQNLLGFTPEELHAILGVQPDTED
How it was run: as §1

SPDEF = target: T9, SPDEF (Homo sapiens, UniProt O95238 1-335); conditions: protein: recombinant; tags: N-terminal GST; dsDNA, one strand shown
T9 sequence: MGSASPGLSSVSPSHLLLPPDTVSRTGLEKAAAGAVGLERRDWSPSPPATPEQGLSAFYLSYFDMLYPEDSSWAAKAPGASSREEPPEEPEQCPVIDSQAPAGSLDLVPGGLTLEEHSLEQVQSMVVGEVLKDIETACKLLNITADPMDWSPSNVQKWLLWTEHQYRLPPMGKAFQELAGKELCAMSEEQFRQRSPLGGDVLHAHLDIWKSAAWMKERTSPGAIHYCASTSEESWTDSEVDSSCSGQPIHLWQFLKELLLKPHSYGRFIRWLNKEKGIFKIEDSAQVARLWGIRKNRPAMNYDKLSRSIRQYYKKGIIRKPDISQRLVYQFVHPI
How it was run: as §1

ETV7 = target: T10, ETV7 (Homo sapiens, UniProt Q9Y603 1-341); conditions: protein: recombinant; tags: N-terminal GST; dsDNA, one strand shown
T10 sequence: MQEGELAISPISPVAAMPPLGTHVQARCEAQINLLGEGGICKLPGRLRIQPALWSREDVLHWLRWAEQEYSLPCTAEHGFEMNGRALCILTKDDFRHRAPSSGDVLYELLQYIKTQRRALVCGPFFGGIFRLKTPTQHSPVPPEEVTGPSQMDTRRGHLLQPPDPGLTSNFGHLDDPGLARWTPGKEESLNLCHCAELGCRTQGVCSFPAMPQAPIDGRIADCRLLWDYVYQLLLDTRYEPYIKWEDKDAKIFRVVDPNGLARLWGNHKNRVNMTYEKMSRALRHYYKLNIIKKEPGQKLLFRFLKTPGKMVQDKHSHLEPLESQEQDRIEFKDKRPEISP
How it was run: as §1

ELF5 = target: T11, ELF5 (Homo sapiens, UniProt Q9UKW6-2 1-255); conditions: protein: recombinant; tags: N-terminal GST; dsDNA, one strand shown
T11 sequence: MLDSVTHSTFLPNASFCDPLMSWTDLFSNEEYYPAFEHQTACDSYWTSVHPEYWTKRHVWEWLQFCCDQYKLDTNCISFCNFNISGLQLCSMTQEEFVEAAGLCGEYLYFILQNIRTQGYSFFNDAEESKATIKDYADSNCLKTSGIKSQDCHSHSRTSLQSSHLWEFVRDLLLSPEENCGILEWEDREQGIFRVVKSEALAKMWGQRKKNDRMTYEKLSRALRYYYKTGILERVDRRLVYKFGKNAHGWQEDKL
How it was run: as §1

ETV3 = target: T12, ETV3 (Homo sapiens, UniProt P41162-2 1-143); conditions: protein: recombinant; tags: N-terminal GST; dsDNA, one strand shown
T12 sequence: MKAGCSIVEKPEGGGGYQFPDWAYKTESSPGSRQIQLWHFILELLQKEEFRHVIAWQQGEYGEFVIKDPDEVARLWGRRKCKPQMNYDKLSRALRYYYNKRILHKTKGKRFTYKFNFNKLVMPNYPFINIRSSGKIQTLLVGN
How it was run: as §1

ETV6 = ETV6 (Homo sapiens, UniProt P41212 1-452); conditions: protein: recombinant; tags: N-terminal GST; dsDNA, one strand shown
Chain of ETV6 (P41212 whole entry): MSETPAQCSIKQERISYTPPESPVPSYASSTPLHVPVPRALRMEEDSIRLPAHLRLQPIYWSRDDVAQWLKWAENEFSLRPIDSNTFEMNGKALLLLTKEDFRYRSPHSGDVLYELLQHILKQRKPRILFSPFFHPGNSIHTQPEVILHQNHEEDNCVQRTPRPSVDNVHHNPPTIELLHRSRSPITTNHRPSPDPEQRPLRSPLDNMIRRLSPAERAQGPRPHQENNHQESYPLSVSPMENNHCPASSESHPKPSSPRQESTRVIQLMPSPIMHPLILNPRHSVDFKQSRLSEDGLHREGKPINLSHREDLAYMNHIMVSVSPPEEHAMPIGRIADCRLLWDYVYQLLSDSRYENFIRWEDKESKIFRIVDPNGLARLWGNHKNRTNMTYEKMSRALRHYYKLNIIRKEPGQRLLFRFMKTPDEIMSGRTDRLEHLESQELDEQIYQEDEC
How it was run: as §1

## ACGTTC
FEV
  binding signal: 1.3 fold enrichment (6-mer frequency, TF over GST control)
ETV5
  binding signal: 1.27 fold enrichment (6-mer frequency, TF over GST control)
HSF1
  binding signal: 1.94 fold enrichment (6-mer frequency, TF over GST control)
SPIC
  binding signal: 1.21 fold enrichment (6-mer frequency, TF over GST control)
ELF4
  binding signal: 1.42 fold enrichment (6-mer frequency, TF over GST control)
ELK4
  binding signal: 1.29 fold enrichment (6-mer frequency, TF over GST control)
ETV2
  binding signal: 1.25 fold enrichment (6-mer frequency, TF over GST control)
ELF3
  binding signal: 1.25 fold enrichment (6-mer frequency, TF over GST control)
CRX
  binding signal: 1.28 fold enrichment (6-mer frequency, TF over GST control)
ETV1
  binding signal: 1.28 fold enrichment (6-mer frequency, TF over GST control)
ERF
  binding signal: 1.28 fold enrichment (6-mer frequency, TF over GST control)
ETV3L
  binding signal: 1.42 fold enrichment (6-mer frequency, TF over GST control)
ETS2
  binding signal: 1.3 fold enrichment (6-mer frequency, TF over GST control)
SPDEF
  binding signal: 1.21 fold enrichment (6-mer frequency, TF over GST control)
ETV7
  binding signal: 1.42 fold enrichment (6-mer frequency, TF over GST control)
ELF5
  binding signal: 1.42 fold enrichment (6-mer frequency, TF over GST control)
ETV3
  binding signal: 1.18 fold enrichment (6-mer frequency, TF over GST control)
ETV6
  binding signal: 1.36 fold enrichment (6-mer frequency, TF over GST control)
